Data: PubChem BioAssay (NCATS)
Results filed as inconclusive are left out. Where a call stands in place of a potency, no number is given. Calls of active or inactive are those of the source. Calls come from the whole dose curve; as a rule, active = well fitted cell-killing curve with a large enough effect; inconclusive = small, poorly fitted or top-dose-only effect; inactive = no such curve, though single readings can be large or run the other way.

How the values were obtained:
[1] = qHTS of pediatric cancer cell lines to identify multiple opportunities for drug repurposing: Primary screen for Rh30 cells (AID 1347107); conditions: Rh30 rhabdomyosarcoma viability, CellTiter-Glo luminescence, 48 h; series mostly up to 46 µM; note: nearly all actives have a fitted effect of over 75% in size
In short: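 Viability after 48 h compound treatment at 37C, 500-1,000 cells/well, read as ATP luminescence with CellTiter-Glo. Primary screens used 11-point (MIPE, 0.78 nM-46 µM) or 8-point (NPC, 0.59 nM-46 µM) final concentrations; follow-up screens used 11-point dilutions.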

[2] = qHTS of pediatric cancer cell lines to identify multiple opportunities for drug repurposing: Primary screen for Rh41 cells (AID 1347108); conditions: Rh41 rhabdomyosarcoma viability, CellTiter-Glo luminescence, 48 h; series mostly up to 46 µM; note: nearly all actives have a fitted effect of over 70% in size
In short: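 500-1,000 cells/well; 5 h pre-incubation 37 °C/5% CO2; compound pinned; 48 h; CellTiter-Glo, 15 min RT; luminescence. MIPE 11-pt from 0.78 nM, NPC 8-pt from 0.59 nM final. Bortezomib 2.3 µM final as positive control.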
Potency is the fitted concentration of half-maximal effect.

SMILES	Potency [1]	Potency [2]
Cc1ccc(S(=O)(=O)Nc2cc(Cl)ccc2C(=O)Nc2nc(-c3ccccc3)cs2)cc1	inactive	18.7 µM (active)
Nc1nc(-c2nn(Cc3ccccc3F)c3ncccc23)nc(N)c1N1CCOCC1	inactive	inactive
Fc1cc(-c2cccc3ncc(-c4cnn(C5CCNCC5)c4)nc23)cc(F)c1CN1CCOCC1	23.5 µM (active)	23.5 µM (active)
CCCn1c(=O)c2[nH]c(-c3cnn(Cc4cccc(C(F)(F)F)c4)c3)nc2n(CC)c1=O	inactive	inactive
Cc1cc(Nc2cc(N3CCN(C)CC3)nc(C=Cc3ccccc3)n2)n[nH]1	34 µM (active)	10.8 µM (active)
CCN1CCN(CC(=O)Nc2ccc(-c3cccc4c(=O)cc(N5CCOCC5)oc34)c3sc4ccccc4c23)CC1	10.5 µM (active)	1.66 µM (active)
C1=CCOCc2cc(ccc2OCCN2CCCC2)Nc2nccc(n2)-c2cccc(c2)OCC1	14.8 µM (active)	5.9 µM (active)
CCCCCCCCCC(=O)N[C@@H](Cc1c[nH]c2ccccc12)C(=O)N[C@H](CC(N)=O)C(=O)N[C@@H](CC(=O)O)C(=O)N[C@@H]1C(=O)NCC(=O)N[C@@H](CCCN)C(=O)N[C@@H](CC(=O)O)C(=O)N[C@H](C)C(=O)N[C@@H](CC(=O)O)C(=O)NCC(=O)N[C@H](CO)C(=O)N[C@@H]([C@@H](C)CC(=O)O)C(=O)N[C@@H](CC(=O)c2ccccc2N)C(=O)O[C@@H]1C	inactive	inactive
O=C(O)CO.[NH2-].[NH2-].[Pt+2]	inactive	inactive
